Active and inactive are the calls of the source.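 Rule for the calls: active = compounds whose dose series gives a full or clear partial fitted curve of increased nuclear translocation; inconclusive = weak partial curve or effect only at the top dose; inactive = no dose-dependent translocation response.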
Potency is the fitted concentration of half-maximal effect.

The target in this test is Glucocorticoid receptor (Homo sapiens) (UniProt P04150). Description: GR-GFP Redistribution (AID 450). The settings on record: U2OS GR-GFP nuclear translocation, laser cytometry, 2 h. An excerpt: NIH Molecular Libraries Screening Centers Network [MLSCN]
Sequence of Glucocorticoid receptor (Homo sapiens) (P04150 whole entry, looked up): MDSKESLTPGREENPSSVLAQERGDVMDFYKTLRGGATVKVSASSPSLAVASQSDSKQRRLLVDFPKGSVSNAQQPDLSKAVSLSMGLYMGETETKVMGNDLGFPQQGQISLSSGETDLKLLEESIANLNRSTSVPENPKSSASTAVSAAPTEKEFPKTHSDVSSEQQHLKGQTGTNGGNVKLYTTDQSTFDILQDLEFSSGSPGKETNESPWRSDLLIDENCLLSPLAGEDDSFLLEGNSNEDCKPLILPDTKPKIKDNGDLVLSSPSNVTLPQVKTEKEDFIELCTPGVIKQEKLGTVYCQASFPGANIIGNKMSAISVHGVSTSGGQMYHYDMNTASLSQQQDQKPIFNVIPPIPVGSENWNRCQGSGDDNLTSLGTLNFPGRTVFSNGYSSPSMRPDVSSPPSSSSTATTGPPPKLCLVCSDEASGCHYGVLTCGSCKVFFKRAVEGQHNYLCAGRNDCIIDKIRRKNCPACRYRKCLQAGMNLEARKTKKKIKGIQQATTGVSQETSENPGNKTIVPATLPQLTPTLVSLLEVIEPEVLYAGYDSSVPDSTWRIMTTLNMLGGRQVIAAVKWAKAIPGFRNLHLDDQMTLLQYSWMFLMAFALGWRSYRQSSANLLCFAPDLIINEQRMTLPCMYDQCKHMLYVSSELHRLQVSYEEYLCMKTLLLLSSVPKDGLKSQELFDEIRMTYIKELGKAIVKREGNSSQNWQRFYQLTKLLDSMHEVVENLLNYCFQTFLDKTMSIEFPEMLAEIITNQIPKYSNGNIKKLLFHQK
NIH Chemical Genomics Center [NCGC]
The glucocorticoid receptor (GR) Redistribution assay (BioImage) enables the visualization of GR cytoplasmic to nuclear translocation by the use of a GR-GFP fusion. GR is normally cytosolic, however ligands such as dexamethasone, cause nuclear translocation where the protein binds to response elements and interacts with various co-factors to modulate transcription. Because both functional agonists and antagonists can induce nuclear translocation, this assay can detect ligands regardless of their effects on gene expression. GR-GFP expressing U20S cells were used here. Dexamethasone was the positive control for translocation and data normalization. Detection of nuclear translocation was performed in 1536-well plates using the Acumen laser scanning plate cytometer (TTP LabTech). Validation of this assay and a detailed protocol have been described.
NCGC Assay Protocol Summary:
GR-GFP U2OS cells were maintained in DMEM with Glutamax and high glucose, 1% v/v penicillin-streptomycin, and 0.5 mg/mL Geneticin. For cell culture, 10% […] fetal bovine serum (FBS) was used (Invitrogen #26140-079). For cell plating 10% dextran, charcoal-stripped FBS (Hyclone SH30068.03) was used. U2OS cells were trypsin treated, suspended in medium, and passed through a 40 um basket filter. The cells were seeded at 600 cells/5 uL/well into clear-bottom black sided 1536-well plates and incubated for approximately 20 hrs, 37degC, 5%, CO2 in a tissue culture incubator. Twenty-three nL of compound was delivered by pin tool and the plates were incubated as above for 2 hrs. The compounds were tested as a 7-point titration ranging from 46 uM to 0.6 nM. The cells were fixed using the Kalypsys Washer/Dispenser station. The fixing protocol involved aspiration of the cell media, addition of 6 uL/well of PBS, aspiration of PBS, addition of 5uL/well of 100% methanol, aspiration of methanol, and addition of 3 uL/well PBS with 1.5 uM propidium iodide (PI). The plates were read by the Acumen Explorer using a 1 x 8 um scan of the whole well area. PI fluorescence triggered the collection of PI and GFP signals. A nuclei population was defined by a 10 to 100 um width and depth filter that eliminated small and large fluorescent particles. Two subpopulations of nuclei were then defined by peak intensity of GFP fluorescence to obtain translocated and untranslocated objects. The number of translocated objects was used for data normalization.
Keywords: NIH Roadmap, MLSCN, MLI, MLSMR, sOGT, qHTS, NCGC
`COc1cc2nc(N(C)CCCNC(=O)[C@@H]3CCCO3)nc(N)c2cc1OC`: the Potency was > 20.6 µM (inactive).

As to `COc1cccc2c1C(=O)c1c(O)c3c(c(O)c1C2=O)C[C@@](O)(C(=O)CO)C[C@H]3O[C@H]1C[C@@H](N)[C@H](O)[C@@H](C)O1.[W]`, the Potency is > 46 µM (inactive). Turning to `CC(=O)OC(C)(C)N=Nc1ccc(Br)cc1`, the Potency was > 46 µM (inactive).

As to `NCCSCCC(=O)O`, the Potency was > 46 µM (inactive). `COc1ccc2c(Cl)cc(NC(=S)Nc3ccccc3)nc2c1`: the Potency was > 46 µM (inactive).

For `O=C(O)/C=C\C(=O)Nc1ncn[nH]1`, the Potency was > 46 µM (inactive). Take `C(=Nc1cnc2ccccc2c1)c1ccc2ccccc2n1`: the Potency is > 46 µM (inactive). Consider `N=c1ccn2c(n1)O[C@H]1[C@@H](OP(=O)(O)O)[C@H](CO)O[C@H]12`, for which the Potency was > 46 µM (inactive). For `Cc1c(Cl)c(S(N)(=O)=O)cc(S(N)(=O)=O)c1NC(=O)c1ccc(Cl)cc1`, the Potency was > 46 µM (inactive).

On to `COC(=O)[C@](C)(N)Cc1ccc(O)cc1`, for which the Potency was > 46 µM (inactive).

For the compound `O=C(O)c1ccccc1-c1ccccc1C(=O)Nc1ccc2c(c1)Cc1cc(F)ccc1-2`, the Potency is > 46 µM (inactive).

Take `N[C@@H](CSC1(c2ccc(Cl)cc2)c2ccccc2-c2ccccc21)C(=O)O`: the Potency is > 46 µM (inactive). Take `Cc1ccc(-c2nnc(-c3ccc4ccccc4c3)o2)cc1`: the Potency was > 46 µM (inactive). On to `O=[N+]([O-])c1cccc(/C=N\NC2=CS(=O)(=O)C=C2)c1`, for which the Potency was > 46 µM (inactive). Take `COc1cc(C)cc(OC)c1/C=C\C(=O)O`: the Potency was > 46 µM (inactive).

Regarding `CCN(CC)COC(=S)S`, the Potency was > 46 µM (inactive). The value for `CC(CC(=O)O)(CC(=O)O)c1ccccc1` was > 46 µM (inactive); that for `Cc1c(-c2nc(N)nc(C3CC3)c2C)nc(N)nc1C1CC1` was > 46 µM (inactive). Turning to `O=C(Nc1ccc2ncccc2c1)Nc1ccc2ncccc2c1`, the Potency was > 46 µM (inactive). With `O=C(O)c1c[nH]c2c(ccc3[nH]cc(C(=O)O)c(=O)c32)c1=O`, the Potency was > 46 µM (inactive).

In the case of `Cn1c(=O)c2[nH]c(CCS)nc2n(C)c1=O`, the Potency was > 46 µM (inactive). `Cc1cn([C@H]2C[C@H](N=[N+]=[N-])[C@H](CO)O2)c(=O)[nH]c1=O`: the Potency was > 46 µM (inactive). With `CC1(C)[C@@H]2CC[C@@](C)(C2)[C@H]1OC(=O)c1ccccc1C(=O)O`, the Potency is > 46 µM (inactive). For the compound `O=c1oc2ccccc2c(O)c1/C=N/c1nc(-c2ccc(O)c(O)c2)cs1`, the Potency was > 46 µM (inactive). In the case of `CC1(C)[C@@H]2CC[C@@]1(CS(=O)(=O)Nc1ccccc1)C(=O)C2`, the Potency is > 46 µM (inactive).

`CC(C)(C)c1ccc(O)c(CN(Cc2cc(C(C)(C)C)ccc2O)C2CCCCC2)c1`: the Potency is > 46 µM (inactive). In the case of `Cc1cc(Cc2cc(C)c(N)cc2N)c(N)cc1N`, the Potency was > 46 µM (inactive). As for `COc1cc(N=C(N)N=C(N)N)c2ncccc2c1`, the Potency is > 46 µM (inactive). Turning to `O=C(O)C(Cl)(c1ccccc1)c1ccccc1`, the Potency was > 46 µM (inactive).

Take `COc1cc(NCC[C@@H]2CCCCN2)c2ncccc2c1`: the Potency was > 46 µM (inactive). As for `Nc1ccc(-c2ccc(Nc3cc(S(=O)(=O)O)c(N)c4c3C(=O)c3ccccc3C4=O)cc2)c(S(=O)(=O)O)c1`, the Potency was > 46 µM (inactive). For `O=C(O)[C@@H]1CCN(Cc2oc(CO)cc(=O)c2O)C1`, the Potency was > 46 µM (inactive). With `CC(=O)[C@]1(O)CC[C@@H]2[C@H]3C[C@@H](C)C4=CC(=O)CC[C@@]4(C)[C@H]3[C@@H](O)C[C@]21C`, the Potency was < 2.95e-05 µM (active). For the compound `CC(=O)N[C@@H]1CONC1=O`, the Potency is > 46 µM (inactive). Turning to `Cc1c(N2CCCC2)cc2c(c1NC(=O)c1ccccc1Cl)C(C)(C)CC2(C)C`, the Potency is > 46 µM (inactive).

For `N/C(CC/C(N)=N/O)=N\O`, the Potency is > 46 µM (inactive). With `NCC(=O)Nc1ccc(Cl)cc1C(=O)c1ccc[nH]1`, the Potency was > 46 µM (inactive). On to `CN(C)CN1C(=O)S/C(=C2/C(=O)N(CN(C)C)c3ccccc32)C1=O`, for which the Potency is > 46 µM (inactive). On to `O=c1[nH]c(=S)c2[nH]c(=O)n(-c3ccccc3)c2[nH]1`, for which the Potency was > 46 µM (inactive). Consider `Cc1ccccc1S(=O)(=O)O[C@@H]1NS(=O)(=O)c2ccccc21`, for which the Potency is > 46 µM (inactive).

The values above are taken from PubChem BioAssay (NCATS).
